Consider eleven molecules from PubChem BioAssay (NCATS).

Molecules are shown by their SMILES. Results filed as inconclusive are left out. Unmarked numbers belong to inactive results. Activity calls are given as the source filed them. The call rests on the fitted dose curve; in most records, active means well fitted curve in the direction sought with a large enough effect; inconclusive means small, poorly fitted or top-dose-only effect, or another doubt; inactive means no such curve, though single readings can be large; an effect the other way counts as inactive or inconclusive.

Assay [1] concerns UISO. Description: qHTS assay to identify novel small-molecules to repurpose for Merkel cell carcinoma treatment (AID 1296009). Further: nearly all actives have a fitted effect of over 60% in size. As to conditions: MCC and control cell lines, CellTiter-Glo viability, 72 h; series mostly up to 46 µM. The procedure, abridged:
(§1)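 Cell viability, measured as CellTiter-Glo luminescence, was normalized between DMSO and no-cell wells. The cells had been exposed to 8- or 11-point compound dilutions for 72 hr at 37 degree celsius.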

The subject of assay [2] is C33A. The assay can be described thus: Primary qHTS to identify gynecologic anti-cancer compounds using libraries of approved drugs and bioactive compounds (AID 1345084). Further: nearly all actives have a fitted effect of over 55% in size. As to conditions: Gynecologic cancer cell panel viability, ATPlite luminescence, 48 h; series mostly up to 57.5 µM. The procedure, abridged:
(§2)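 Cytotoxicity screen measuring ATP content by luciferase luminescence. Each compound is applied at five concentrations for 48 h at 37 C with 5% CO2.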

Assay [3] concerns CASKI. Described as above. As to conditions: Gynecologic cancer cell panel viability, ATPlite luminescence, 48 h; series mostly up to 57.5 µM. The procedure, abridged:
as §2
For orientation: ATP-based viability assays read luminescence as a measure of living cells.

Assay [4] deals with Es-2. Described as above. As to conditions: Gynecologic cancer cell panel viability, ATPlite luminescence, 48 h; series mostly up to 57.5 µM. The procedure, abridged: as §2
For assay [5], the system named is JEG-3. The assay is described as above. As to conditions: Gynecologic cancer cell panel viability, ATPlite luminescence, 48 h; series mostly up to 57.5 µM. The procedure, abridged: as §2
For assay [6], the system named is Tov-21-G. The assay is described as above. As to conditions: Gynecologic cancer cell panel viability, ATPlite luminescence, 48 h; series mostly up to 57.5 µM. The procedure, abridged:
as §2

A short description of assay [7]: Drug repurposing screens with cells derived from glioblastoma tumor samples (AID 1345199). Further: nearly all actives have a fitted effect of over 40% in size. As to conditions: GBM patient neurospheres viability, ATP luminescence, 48 h. The procedure, abridged:
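Primary testing used CD133+ neurospheres from four GBM patients, seven concentrations, 48 h exposure and ATP-based viability; confirmation added three slower-growing patient lines.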

Assay [8] concerns MCC-13. Description: qHTS assay to identify novel small-molecules to repurpose for Merkel cell carcinoma treatment (AID 1296009). Further: nearly all actives have a fitted effect of over 60% in size. As to conditions: MCC and control cell lines, CellTiter-Glo viability, 72 h; series mostly up to 46 µM. The procedure, abridged:
as §1

The subject of assay [9] is MCC-26. The assay is described as above. As to conditions: MCC and control cell lines, CellTiter-Glo viability, 72 h; series mostly up to 46 µM. The procedure, abridged:
as §1

Assay [10] concerns CAOV3. The assay can be described thus: Primary qHTS to identify gynecologic anti-cancer compounds using libraries of approved drugs and bioactive compounds (AID 1345084). Further: nearly all actives have a fitted effect of over 55% in size. As to conditions: Gynecologic cancer cell panel viability, ATPlite luminescence, 48 h; series mostly up to 57.5 µM. The procedure, abridged: as §2
On the technique in general: Quantitative high-throughput screening tests each substance at several concentrations.

Assay [11] deals with Hek293T. The description is as above. As to conditions: Gynecologic cancer cell panel viability, ATPlite luminescence, 48 h, control line for the selectivity index; series mostly up to 57.5 µM. The procedure, abridged: as §2
The test system of assay [12] is OV90. Described as above. As to conditions: Gynecologic cancer cell panel viability, ATPlite luminescence, 48 h; series mostly up to 57.5 µM. The procedure, abridged: as §2
Assay [13] relates to PA-1. The assay is described as above. As to conditions: Gynecologic cancer cell panel viability, ATPlite luminescence, 48 h; series mostly up to 57.5 µM. The procedure, abridged: as §2
The test system of assay [14] is SKOV3. Described as above. As to conditions: Gynecologic cancer cell panel viability, ATPlite luminescence, 48 h; series mostly up to 57.5 µM. The procedure, abridged:
as §2

The subject of assay [15] is Tov112D. The assay is described as above. As to conditions: Gynecologic cancer cell panel viability, ATPlite luminescence, 48 h; series mostly up to 57.5 µM. The procedure, abridged:
as §2

For assay [16], the system named is MKL-2. Description: qHTS assay to identify novel small-molecules to repurpose for Merkel cell carcinoma treatment (AID 1296009). Further: nearly all actives have a fitted effect of over 60% in size. As to conditions: MCC and control cell lines, CellTiter-Glo viability, 72 h; series mostly up to 46 µM. The procedure, abridged:
as §1

Assay [17] concerns WaGa. The assay is described as above. As to conditions: MCC and control cell lines, CellTiter-Glo viability, 72 h; series mostly up to 46 µM. The procedure, abridged:
as §1

For assay [18], the system named is MKL-1. Described as above. As to conditions: MCC and control cell lines, CellTiter-Glo viability, 72 h; series mostly up to 46 µM. The procedure, abridged: as §1
For assay [19], the system named is NIH3T3. The assay is described as above. As to conditions: MCC and control cell lines, CellTiter-Glo viability, 72 h; at 44.8 µM (top of the series) unless noted. The procedure, abridged:
as §1

Assay [20] concerns HeLa. The assay can be described thus: Primary qHTS to identify gynecologic anti-cancer compounds using libraries of approved drugs and bioactive compounds (AID 1345084). Further: nearly all actives have a fitted effect of over 55% in size. As to conditions: Gynecologic cancer cell panel viability, ATPlite luminescence, 48 h; series mostly up to 57.5 µM. The procedure, abridged:
as §2

[21] abbreviates: at 46.1 µM (top of the series), tumour line C.
Setting [22] is: at 45.9 µM (top of the series), tumour line B.
Where [23] appears, read: at 45.9 µM (top of the series), tumour line D.
The mark [24] stands for this setting: at 46 µM (top of the series), tumour line A.
On the % scale 0 is the no-effect control and ±100 the full control effect; potency means the concentration at half of the fitted maximal effect.

Consider `COC(=O)C1=C(C)NC(C)=C(C(=O)OCCN(C)Cc2ccccc2)C1c1cccc([N+](=O)[O-])c1` (centres undefined), for which the Potency in assay [1] was 23.7 µM (active); in [7] (tumour line A), 8.91 µM (active); in [7] (tumour line D), 14.1 µM (active). The Potency entry in [2], in assay [3], in assay [4], in assay [5] and in assay [6] was “inactive” each time. Moreover, in assay [7] (setting [21]), the activity, negative = cell killing is 14.5%.

With `CO[C@@]1(NC(=O)CSCC#N)C(=O)N2C(C(=O)O)=C(CSc3nnnn3C)CS[C@@H]21`, the Potency entry in [8], in assay [9], in assay [1], in assay [2], in [10] and in assay [3] was “inactive” in each case. For the same molecule, the Potency result in [4], in assay [11], in assay [5], in [12], in [13] and in [14] was “inactive” in each case. Further, the Potency result in [6] and in [15] was “inactive” in each case. For the same molecule, the activity, negative = cell killing was -13.1% in [7] (setting [22]), -14.3% in assay [7] (setting [23]) and -28.8% in assay [7] (setting [24]).

With `CN(C)CCCN1c2ccccc2Sc2ccc(C(F)(F)F)cc21`, the Potency result in [9] and in assay [5] was “inactive” in each case. For the same molecule, the values for the Potency in assay [16] and in [17] were 13.3 µM (active) and 26.6 µM (active), respectively.

Take `CNCCCN1c2ccccc2CCc2ccccc21`: the Potency entry in [8], in assay [9], in assay [2], in [4], in [11] and in assay [5] was “inactive” in each case. Also, the Potency entry in assay [13] and in assay [6] was “inactive” throughout. Further, the activity, negative = cell killing in [7] (at 20 µM (top of the series), tumour line C) is 14.5%. In addition, the Potency in assay [7] (tumour line A) is 8.91 µM (active).

For `COCC(=O)O[C@]1(CCN(C)CCCc2nc3ccccc3[nH]2)CCc2cc(F)ccc2[C@@H]1C(C)C`, the Potency result in assay [4], in assay [11], in assay [13], in [6] and in assay [15] was “inactive” in each case. Also, the Potency in [12] was 22.4 µM (active).

With `C[n+]1cc2c3c(ccc2c2ccc4cc5c(cc4c21)OCO5)OCO3`, the Potency is 3.66 µM (active) in [9]; 1.46 µM (active) in assay [18]; 0.651 µM (active) in assay [16]; 1.3 µM (active) in assay [1]; 1.03 µM (active) in assay [17]; 2 µM (active) in assay [2]. In addition, the Potency was 8.91 µM (active) in [4]; 8.91 µM (active) in assay [11]; 11.2 µM (active) in assay [12]; 5.01 µM (active) in [13]; 3.55 µM (active) in [14]; 7.94 µM (active) in assay [6]. In assay [15], the Potency is 10 µM (active).

`COc1ccc([C@@H]2Sc3ccccc3N(CCN(C)C)C(=O)[C@@H]2OC(C)=O)cc1`: the Potency entry in [2], in assay [3], in assay [4], in [11], in assay [5] and in assay [12] was “inactive” throughout. For the same molecule, the Potency result in [13], in assay [14], in [6] and in assay [15] was “inactive” each time. In addition, the activity, negative = cell killing in assay [7] (setting [21]) was -13.9%.

For `COC(=O)[C@@H](N)Cc1ccc(O)c(O)c1`, the Potency entry in assay [8], in [9], in assay [1], in assay [2], in assay [10] and in assay [3] was “inactive” in each case. Also, the Potency entry in [4], in assay [11], in assay [5], in assay [12], in assay [13] and in assay [14] was “inactive” in each case. Besides, the Potency entry in assay [6] and in assay [15] was “inactive” each time.

For `CC(C)[N+](C)(CCOC(=O)C1c2ccccc2Oc2ccccc21)C(C)C`, the Potency result in [8], in [9], in assay [1], in [2], in [10] and in assay [3] was “inactive” in each case. The Potency entry in assay [4], in assay [20], in assay [11], in assay [5], in assay [12] and in assay [13] was “inactive” throughout. Also, the Potency result in assay [14], in [6] and in assay [15] was “inactive” each time. In assay [19], the molecule was classed as inactive. Besides, the activity, negative = cell killing in assay [7] (setting [22]) was -4.27%; in assay [7] (setting [23]), -14.8%; in assay [7] (setting [24]) it was -16.6%; in [7] (setting [21]) it was -11.5%.

As for `COC(=O)C1=C(C)NC(C)=C(C(=O)OC(C)(C)CN(C)CCC(c2ccccc2)c2ccccc2)C1c1cccc([N+](=O)[O-])c1` (centres undefined), the Potency result in assay [9], in assay [2], in assay [10], in assay [3], in assay [4] and in assay [11] was “inactive” each time. Moreover, the Potency entry in assay [5], in assay [12], in assay [13], in assay [6] and in assay [15] was “inactive” throughout. Moreover, the Potency in [18] was 23.7 µM (active); in assay [7] (tumour line A), 2 µM (active); in [7] (tumour line C) it was 5.8 µM (active); in [7] (tumour line D), 5.01 µM (active).

With `COC(=O)[C@H]1[C@H]2C[C@@H]3c4[nH]c5cc(OC)ccc5c4CCN3C[C@H]2C[C@@H](OC(=O)c2cc(OC)c(OC)c(OC)c2)[C@@H]1OC`, the Potency entry in assay [8], in assay [2], in assay [10], in assay [3], in assay [4] and in assay [20] was “inactive” throughout. The Potency result in assay [11], in assay [5], in assay [12], in [13], in [14] and in assay [6] was “inactive” throughout. Further, the Potency entry in [15] was “inactive”. Further, in assay [7] (setting [22]), the activity, negative = cell killing is -27.8%. The Potency in assay [7] (tumour line A) is 5.01 µM (active).
